{"source": "PubChem BioAssay AID624246", "about": "(National Center for Advancing Translational Sciences (NCATS), 2012)", "note": "Hit rate of the full screen: of about 370,000 compounds, about 100 (0.027%) were called active. For the sample, actives were picked, then their nearest neighbours and some compounds at random. A number with no mark means an inactive call. Calls come from the whole dose curve; as a rule, active = well fitted inhibition curve with a large enough effect in the polarisation, with a control signal flat; inconclusive = small, poorly fitted or top-dose-only effect, or effect the other way, or a change in a side signal; inactive = no such curve, though single readings can be large or run the other way; the % refers to the polarisation. Potency is the fitted concentration of half-maximal effect.", "data": [{"target": "Transcriptional regulator ERG (Homo sapiens) (UniProt P11308)", "sequence (P11308 whole entry, looked up, the tested form may be a part)": "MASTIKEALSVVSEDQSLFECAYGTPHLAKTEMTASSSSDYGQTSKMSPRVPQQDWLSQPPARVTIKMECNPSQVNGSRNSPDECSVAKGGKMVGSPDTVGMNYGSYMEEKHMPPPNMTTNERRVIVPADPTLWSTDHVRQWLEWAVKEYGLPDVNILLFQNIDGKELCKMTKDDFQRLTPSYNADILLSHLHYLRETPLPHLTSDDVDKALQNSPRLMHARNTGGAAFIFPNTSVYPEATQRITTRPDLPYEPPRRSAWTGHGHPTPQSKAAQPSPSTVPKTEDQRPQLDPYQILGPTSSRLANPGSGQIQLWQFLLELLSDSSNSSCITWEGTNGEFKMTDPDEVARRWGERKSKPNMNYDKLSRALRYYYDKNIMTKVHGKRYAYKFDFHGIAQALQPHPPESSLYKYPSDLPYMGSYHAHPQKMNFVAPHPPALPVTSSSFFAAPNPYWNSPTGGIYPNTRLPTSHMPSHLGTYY", "assay": "qHTS for Small Molecule Inhibitors of the ERG Ets/DNA interaction; for FP activity, negative = inhibition: % of control where 0% means no effect", "conditions": "fluorescence polarization, His-ERG Ets domain / labelled DNA; series mostly up to 76.9 µM; FP activity, negative = inhibition: at the top concentration", "excerpt": "The Ets family of proteins is a family of ~30 conserved transcription factors defined by the presence of an ~85 amino acid domain referred to as the Ets domain, which mediates sequence-specific DNA binding to a core DNA element GGAA/T.The Ets family member ERG has been linked to several neoplasms. […] More extensive studies of the effects of over-expression of ERG in prostate cells have recently been carried out and have shown that over-expression of ERG results in increased invasion. […] We will carry out a high throughout screen to identify inhibitors of the interaction between ERG and DNA using a fluorescence polarization (FP) assay with a His-tagged ERG Ets domain and fluorescently-labeled DNA probes to develop small molecule inhibitors of this interaction as probes to test this hypothesis and lay the groundwork for the development of targeted therapies against ERG. NIH Molecular Libraries Probe Production Network [MLPCN] NIH Chemical Genomics Center [NCGC] Grant: NS066464 PI Name: John Bushweller, University of Virgina\n1.5 ul of protein solution (1 uM ERG domain in 300mM KCl, 50mM Tris-HCl, 1mM EDTA, 1mM DTT, pH 7.5); 20 nl Control plate and compound library plate; 1.5 ul mixture of 5 nM Fluorescein-DNA and 100nM Texas-615-DNA solution in same buffer as above solution; measure fluorescence polarization sequentially for fluorescein (Excitation = 480 nm, Emission = 535s, 535p nm) and Texas red (Excitation = 555 nm, Emission = 632s, 632p nm).", "units": {"FP activity, negative = inhibition": "%"}, "values": [{"compound": "CCN1C(=O)c2ccccc2S(=O)c2ccc(C(=O)NCc3ccc(F)cc3)cc21", "note": "(stereo unspecified)", "FP activity, negative = inhibition": -4.21}, {"compound": "CCOc1cc(C2c3c(-c4ccc(Br)cc4)n[nH]c3C(=O)N2c2ccc(Cl)cc2)ccc1O", "note": "(stereo unspecified)", "FP activity, negative = inhibition": 12}, {"compound": "CCCN1CCc2nc(N3CCN(C)CC3)ncc2C1", "FP activity, negative = inhibition": 1.55}, {"compound": "CCOc1cccc(CC(=O)N2CCc3c([nH]c4ccccc34)C2c2ccc(F)cc2)c1OCC", "note": "(stereo unspecified)", "FP activity, negative = inhibition": 1.73}, {"compound": "COc1ccc(OC)c(CNC(=O)Cn2nc(C)c3c(C)n(-c4ccccc4)nc3c2=O)c1", "FP activity, negative = inhibition": 3.15}, {"compound": "C/C(=N/NC(=O)CCc1ccccc1)c1ccco1", "Potency": "28.2 µM (active)"}, {"compound": "CCOc1cccc(C(=O)Nc2nnc(S(=O)(=O)N(C)c3ccc(C)cc3)s2)c1", "FP activity, negative = inhibition": 0.655}, {"compound": "CCc1nn(CC(=O)Nc2cccc(C)c2C)c(=O)c2cc3sccc3n12", "FP activity, negative = inhibition": 13.6}, {"compound": "Cc1oc(-c2ccccc2F)nc1CN1CCC(C(=O)NCCc2ccc(Cl)cc2)CC1", "FP activity, negative = inhibition": -1.13}, {"compound": "O=C(NCCCO)C(=O)Nc1c2c(nn1-c1ccccc1)CSC2", "FP activity, negative = inhibition": 6.72}, {"compound": "CSc1nc(Nc2ccc(F)cc2)cc(-c2ccccc2)n1", "FP activity, negative = inhibition": 2.27}, {"compound": "Cc1nn(-c2ccc(N3CCCCC3)nn2)c(C)c1CCC(=O)NCc1ccccc1F", "FP activity, negative = inhibition": -5.53}, {"compound": "O=C(/C=C/c1cn(CC(O)CN2CCc3ccccc32)c2ccccc12)c1ccc(Br)cc1", "note": "(stereo unspecified)", "FP activity, negative = inhibition": -7.5}, {"compound": "O=C(/C=C/c1ccccc1)Nc1cc(-c2nc3cc(Cl)ccc3o2)ccc1Cl", "FP activity, negative = inhibition": 4.72}, {"compound": "CCc1ccc(C(=O)CC2(O)C(=O)N(CCc3ccccc3)c3ccc(Br)cc32)cc1", "note": "(stereo unspecified)", "FP activity, negative = inhibition": -0.514}, {"compound": "COc1ccccc1NC(=O)C1=C(C)Nc2nc(SCC(=O)c3ccc(C)cc3)nn2C1c1ccccc1C", "note": "(stereo unspecified)", "FP activity, negative = inhibition": -8.08}, {"compound": "CC(=O)Nc1ccc(NC(=O)c2cc3sccc3n2Cc2ccc(F)cc2)cc1", "FP activity, negative = inhibition": 2.87}, {"compound": "COc1ccc(CCNC(=O)c2ccc(-n3c(C)cc4c3CCCC4)cc2)cc1OC", "FP activity, negative = inhibition": -3.33}, {"compound": "COc1ccc(-c2nc(CN3CCC(C(=O)NCCN(CC(C)C)CC(C)C)CC3)c(C)o2)cc1OC", "FP activity, negative = inhibition": 4.85}, {"compound": "CCc1ccc(NS(=O)(=O)c2ccc3[nH]cc(C(=O)NCCc4cccc(C)c4)c(=O)c3c2)cc1", "FP activity, negative = inhibition": -8.63}, {"compound": "O=C1Cc2cc(S(=O)(=O)Nc3ccc(OC(F)(F)F)cc3)cc3c2N1CCC3", "FP activity, negative = inhibition": 10}, {"compound": "Cc1ccc(OCCSc2nc(C)c(Cc3ccccc3)c(=O)[nH]2)cc1", "FP activity, negative = inhibition": 1.16}, {"compound": "O=C1N(Cc2ccccc2)c2ccc(Cl)cc2C1(O)c1c[nH]c2ccccc12", "note": "(stereo unspecified)", "FP activity, negative = inhibition": 0.882}, {"compound": "Cc1ccc2oc(=O)c3cnn(CC(=O)NCc4ccccc4Cl)c3c2c1", "FP activity, negative = inhibition": -1.05}, {"compound": "Cc1ccc(C)c(CNC(=O)c2cc3ccccn3n2)c1", "FP activity, negative = inhibition": -10.3}, {"compound": "CCCCNC(=O)CSc1nc2cc3c(cc2c(=O)n1CCCCCC(=O)NCc1ccc2c(c1)OCO2)OCO3", "FP activity, negative = inhibition": -12.3}, {"compound": "Cc1ccc(Cl)cc1NC(=O)CCC(=O)N1CC(C)Sc2ccccc21", "note": "(stereo unspecified)", "FP activity, negative = inhibition": 3.77}, {"compound": "COC(=O)c1scc(-c2ccccc2)c1S(=O)(=O)Nc1ccccc1", "FP activity, negative = inhibition": 0.898}, {"compound": "Cc1ccc(-c2cn3c(n2)sc2cc(C(=O)NCc4cccs4)ccc23)c(C)c1", "FP activity, negative = inhibition": 1.59}, {"compound": "O=C(CC1N=C2c3ccccc3N=C(SCc3ccc(F)cc3)N2C1=O)NCc1cccs1", "note": "(stereo unspecified)", "FP activity, negative = inhibition": 10.7}, {"compound": "CCOC(=O)c1sc(NC(=O)/C=C/c2ccc(C(C)C)cc2)c(C(=O)OCC)c1C", "FP activity, negative = inhibition": -7.51}, {"compound": "CC(C)Cn1c(=O)c2ccccc2n2c(CCC(=O)N3CCN(c4cccc(Cl)c4)CC3)nnc12", "FP activity, negative = inhibition": 1.77}, {"compound": "COc1ccc(NC(=O)CSc2nccn2C2CCCC2)cc1OC", "FP activity, negative = inhibition": -5.84}, {"compound": "COc1ccc(Cn2ccc3nc(C)c(C(=O)Nc4ccc(C)c(F)c4)cc3c2=O)cc1", "FP activity, negative = inhibition": -3.4}, {"compound": "CCCn1c2ccccc2c2cnn(CC(=O)N(C)c3ccccc3CC)c(=O)c21", "FP activity, negative = inhibition": -8.81}, {"compound": "COc1ccc(NC(=O)CSC2=Nc3ccccc3C3=NC(CC(=O)NCc4ccccc4OC)C(=O)N23)cc1Cl", "note": "(stereo unspecified)", "FP activity, negative = inhibition": -0.573}, {"compound": "Cc1cc(C)cc(OCC(=O)Nc2ccc(N3CCOCC3)cc2N2CCOCC2)c1", "Potency": "28.2 µM (active)"}, {"compound": "CCOC(=O)c1scc(-c2ccccc2)c1S(=O)(=O)Nc1ccccc1F", "FP activity, negative = inhibition": 3.67}, {"compound": "Cc1nn(CC(=O)O)c(=O)c2cc3cc(F)ccc3n12", "FP activity, negative = inhibition": -2.51}, {"compound": "Cc1nn2c(=O)cc(COC(=O)c3cccc(NC(=O)COc4ccccc4Cl)c3)nc2s1", "FP activity, negative = inhibition": 8.49}, {"compound": "Cc1ccc(CNC(=O)CSc2c3c(nc4cc(Cl)ccc24)CCCC3)cc1", "FP activity, negative = inhibition": -0.34}, {"compound": "Cc1nnc(NC(=O)CSc2nc3c([nH]c4ccccc43)c(=O)n2-c2cccc(Cl)c2)s1", "FP activity, negative = inhibition": -4.44}, {"compound": "CCc1ccc(CNC(=O)c2ccc(CS(=O)c3ccc(Br)cc3)o2)cc1", "note": "(stereo unspecified)", "FP activity, negative = inhibition": -7.46}, {"compound": "COc1ccc(-c2cn3nc(N4CCC(C(=O)Nc5cccc(C)c5C)CC4)sc3n2)cc1", "FP activity, negative = inhibition": -1.85}, {"compound": "Cc1cc(C)c(-c2n[nH]c3c2C(c2ccccc2F)N(CCO)C3=O)c(O)c1", "note": "(stereo unspecified)", "FP activity, negative = inhibition": -4.81}, {"compound": "CC(=O)c1c(C)n(S(=O)(=O)c2ccc(Cl)cc2)c2ccc(NS(=O)(=O)c3ccc(Cl)cc3)cc12", "FP activity, negative = inhibition": -4.05}, {"compound": "O=C(CSc1n[nH]c(-c2ccccc2)n1)N1CCCCC1", "FP activity, negative = inhibition": 8.6}, {"compound": "COc1cccc(Cn2c(SCc3ccc(C(=O)N4CCCCC4)cc3)nc3ccncc32)c1", "FP activity, negative = inhibition": -1.17}, {"compound": "COc1ccc(-c2nc(CS(=O)CC(=O)NCc3ccccn3)c(C)o2)cc1", "note": "(stereo unspecified)", "Potency": "35.5 µM (active)"}, {"compound": "Cc1cccc(C(=O)Nc2ccc(S(=O)(=O)N3CCCCC3c3cccnc3)cc2)c1", "note": "(stereo unspecified)", "FP activity, negative = inhibition": 3.94}, {"compound": "O=C(Nc1ccc2nc(SCCOc3ccccc3Cl)sc2c1)c1ccco1", "FP activity, negative = inhibition": -0.316}, {"compound": "O=C(CSc1nc(=O)[nH]c2c1CCCC2)Nc1cc(C(F)(F)F)ccc1Cl", "FP activity, negative = inhibition": -2.51}, {"compound": "Cc1ccc(C)c(N2CCN(CCCNC(=O)Nc3ccc(Cl)cc3)CC2)c1", "FP activity, negative = inhibition": 1.63}, {"compound": "CC1Cc2cc(S(=O)(=O)CCC(=O)Nc3ccc(F)c(Cl)c3)ccc2N1C(=O)C1CC1", "note": "(stereo unspecified)", "FP activity, negative = inhibition": 0.16}, {"compound": "Cc1ccccc1CNC(=O)C1CCCN(S(=O)(=O)N(C)c2ccc(F)cc2)C1", "note": "(stereo unspecified)", "FP activity, negative = inhibition": -3.29}, {"compound": "CC(=O)Nc1ccc(NC(=O)CCCc2nc(-c3ccc(C(C)(C)C)cc3)no2)cc1", "FP activity, negative = inhibition": 3.14}]}]}
